Structures can show the parent of a compound that is named as a salt. Values without a mark were called inactive.
How the values were obtained:
Settings in all cases: 20 µM
[1] = tested on: Salmonella enterica typhimurium; assay: growth AUC normalised to DMSO control (fraction of control); higher = less growth inhibition, active = hit call of the paper
In short: (§1)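 Three biological replicates were carried out, with OD578 read hourly for 24 h. Before inoculation at a starting OD578 of 0.01, pathogens were passaged anaerobically twice; plates were pre-reduced mGAM containing 20 μM compound and 1% DMSO, sealed with breathable membranes, and the Haemophilus parainfluenzae medium carried added hemin and NAD. Area under each growth curve was calculated by the trapezoidal rule up to the exponential-to-stationary transition and normalised to DMSO controls on the same plate.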

Shigella flexneri = assay: as above
In short: as §1

Vibrio cholerae = assay: as above
In short: as §1

[2] = tested on: Yersinia pseudotuberculosis; assay: as above
In short: as §1

P. vulgatus RND KO = assay: growth AUC normalised to DMSO control (median) (fraction of control); higher = less growth inhibition, active = hit call of the paper
In short: (§2)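 After two overnight anaerobic passages, strains were inoculated at OD578 0.01 into mGAM in 96-well plates containing approved-drug library compounds at 20 μM and 1% DMSO. Growth was followed by reading OD578 hourly for 24 h within an anaerobic incubator. Area under the curve, taken by the trapezoidal rule up to the start of stationary phase, was normalised to same-plate vehicle wells, and the median of three biological replicates is listed.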

P. vulgatus WT = assay: as above
In short: as §2

[3] = tested on: S. enterica typhimurium WT; assay: as above
In short: as §2

[4] = tested on: S. enterica typhimurium tolC KO; assay: as above
In short: as §2
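Throughout, for growth AUC normalised to DMSO control (median): active when median AUC fell below 0.1.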

Row | SMILES | growth AUC normalised to DMSO control [1] | growth AUC normalised to DMSO control (Shigella flexneri) | growth AUC normalised to DMSO control (Vibrio cholerae) | growth AUC normalised to DMSO control [2] | growth AUC normalised to DMSO control (P. vulgatus RND KO) | growth AUC normalised to DMSO control (P. vulgatus WT) | growth AUC normalised to DMSO control [3] | growth AUC normalised to DMSO control [4]
1 | CCN(CC)CCOCCOC(=O)C1(c2ccccc2)CCCC1 [Carbetapentane citrate] | 0.995 | 1 | 1 | 1 | 1.01 | 1.01 | 0.995 | 0.992
2 | NC[C@H]1CC[C@H](C(=O)O)CC1 [Tranexamic acid] | 1 | 1.01 | 1.04 | 1.02 | 1.04 | 1.04 | 1 | 1
3 | N=c1nc(N2CCCCC2)cc(N)n1O [Minoxidil] | 1 | 1.03 | 1.01 | 0.974 | 0.992 | 1.01 | 0.981 | 1.01
4 | CCOC(=O)[C@H](CCc1ccccc1)N[C@@H](C)C(=O)N1[C@H](C(=O)O)C[C@@H]2CCC[C@@H]21 [Ramipril] | 1.02 | 1.06 | 1.07 | 1.01 | 0.985 | 0.99 | 1.01 | 1
5 | Cc1nc2n(c(=O)c1CCN1CCC(c3noc4cc(F)ccc34)CC1)CCCC2 [Risperidone] | 1 | 0.997 | 0.995 | 1 | 1.03 | 1.03 | 0.997 | 0.993
6 | CC(C)NNC(=O)c1ccncc1 [Iproniazide phosphate] | 1.01 | 1 | 0.997 | 1.02 | 1.02 | 1.03 | 1.02 | 0.992
7 | CCn1cc(C(=O)O)c(=O)c2cc(F)c(N3CCNCC3)nc21 [Enoxacin] | 0.00943 (active) | 0.0451 (active) | 0.033 (active) | 0.0435 (active) | 0.136 | 0.419 | 0.00979 (active) | 0.00708 (active)
8 | CC(=O)Nc1ccc(O)cc1 [Acetaminophen] | 0.992 | 0.99 | 0.997 | 0.996 | 1.02 | 1.01 | 1 | 0.998
9 | COC(=O)[C@@H]1[C@H]2C[C@H]3c4[nH]c5ccccc5c4CCN3C[C@@H]2CC[C@@H]1O [Yohimbine hydrochloride] | 0.984 | 0.958 | 0.969 | 1 | 0.984 | 1.01 | 1 | 1
10 | CN(C)CCC(c1ccccc1)c1ccccn1 (configuration not stated) [Pheniramine maleate] | 0.996 | 1.04 | 0.997 | 1.01 | 1.01 | 1.02 | 0.999 | 1.01
11 | CC1(C)NC(=O)N(c2ccc([N+](=O)[O-])c(C(F)(F)F)c2)C1=O [Nilutamide] | 0.928 | 0.977 | 0.957 | 1 | 0.964 | 0.952 | 0.992 | 0.999
12 | CO[C@@]1(NC(=O)CSCC#N)C(=O)N2C(C(=O)O)=C(CSc3nnnn3C)CS[C@@H]21 [Cefmetazole sodium salt] | 0.00445 (active) | 0.0256 (active) | 0.337 (active) | 0.139 (active) | 0.0391 (active) | 0.03 (active) | 0.00692 (active) | 0.00805 (active)
13 | O=C(O)Cc1ccccc1Nc1c(Cl)cccc1Cl [Diclofenac sodium] | 0.975 | 0.957 | 0.973 | 0.982 | 0.95 | 0.964 | 1 | 0.997
14 | CC1=C(/C=C/C(C)=C/C=C/C(C)=C\C(=O)O)C(C)(C)CCC1 [Isotretinoin] | 0.994 | 0.992 | 1 | 1 | 1.01 | 0.989 | 0.999 | 1
15 | CN(C)[C@@H]1C(=O)C(C(N)=O)=C(O)[C@@]2(O)C(=O)C3=C(O)c4c(O)ccc(Cl)c4[C@@H](O)[C@H]3C[C@@H]12 [Demeclocycline hydrochloride] | 0.00255 (active) | 0.0177 (active) | 0.056 (active) | 0.0357 (active) | 0.015 (active) | 0.0137 (active) | 0.00782 (active) | 0.00561 (active)
16 | C#CCN(C)CCCOc1ccc(Cl)cc1Cl [Clorgyline hydrochloride] | 0.966 | 0.955 | 0.862 (active) | 0.994 | 0.999 | 1.01 | 0.976 | 0.93
17 | CN[C@@H]1[C@H](O[C@H]2[C@H](O[C@H]3[C@H](O)[C@@H](O)[C@H](N=C(N)N)[C@@H](O)[C@@H]3N=C(N)N)O[C@@H](C)[C@]2(O)C=O)O[C@@H](CO)[C@H](O)[C@H]1O [Streptomycin sulfate] | 1.02 | 1.05 | 1.06 | 0.965 | 1.05 | 1.09 | 0.983 | 1
18 | C[n+]1ccccc1/C=N/O [Pralidoxime chloride] | 0.998 | 1.01 | 0.971 | 1.01 | 1.01 | 1 | 1.01 | 1
19 | NC(=O)c1ncn([C@@H]2O[C@H](CO)[C@@H](O)[C@H]2O)n1 [Ribavirin] | 0.995 | 0.949 | 0.983 | 0.952 | 0.987 | 1 | 0.98 | 0.988
20 | C=C1c2cccc(O)c2C(O)=C2C(=O)[C@]3(O)C(O)=C(C(N)=O)C(=O)[C@@H](N(C)C)[C@@H]3[C@@H](O)[C@H]12 [Methacycline hydrochloride] | 0.00318 (active) | 0.0126 (active) | 0.0374 (active) | 0.0389 (active) | 0.0122 (active) | 0.00531 (active) | 0.000703 (active) | 0.00224 (active)
21 | O=C(O)CN(CCN(CC(=O)O)CC(=O)O)CCN(CC(=O)O)CC(=O)O [Pentetic acid] | 1 | 1.01 | 1.03 | 1.07 | 1.05 | 1.08 | 1.02 | 0.998
22 | CN(C)/N=N/c1[nH]cnc1C(N)=O [Dacarbazine] | 0.989 | 0.976 | 0.994 | 1 | 1.04 | 1.03 | 0.997 | 1
23 | OCCN1CCN(CC/C=C2/c3ccccc3Sc3ccc(Cl)cc32)CC1 [Zuclopenthixol dihydrochloride] | 0.996 | 0.972 | 0.946 | 0.998 | 0.928 | 0.962 | 0.992 | 0.887
24 | O=C(Nc1cccc2c(=O)cc(-c3nnn[nH]3)oc12)c1ccc(OCCCCc2ccccc2)cc1 [Pranlukast] | 1.01 | 0.991 | 1 | 0.95 | 0.968 | 0.957 | 1.01 | 0.987
25 | C[C@]12CCC(=O)C=C1CC[C@@H]1[C@@H]2C(=O)C[C@@]2(C)[C@H]1CC[C@]2(O)C(=O)CO [Cortisone] | 0.993 | 0.945 | 0.983 | 0.982 | 0.994 | 1 | 1 | 0.995
26 | COCCCOc1ccnc(C[S+]([O-])c2nc3ccccc3[nH]2)c1C (configuration not stated) [Rabeprazole sodium salt] | 1.01 | 1.04 | 1.02 | 1 | 1.05 | 1.01 | 1 | 0.889
27 | O=C(O)c1cn(-c2ccc(F)cc2)c2cc(N3CCNCC3)c(F)cc2c1=O [Sarafloxacin] | 0.0114 (active) | 0.0236 (active) | 0.0367 (active) | 0.0409 (active) | 0.0128 (active) | 0.0174 (active) | 0.00503 (active) | 0.0079 (active)
28 | O=C1NCCN1CCN1CCC(c2cn(-c3ccc(F)cc3)c3ccc(Cl)cc23)CC1 [Sertindole] | 1.02 | 1.04 | 1.02 | 1.01 | 0.833 | 0.905 | 1 | 0.949
29 | Cc1c(NC(=O)c2cccnc2)c(=O)n(-c2ccccc2)n1C [Nifenazone] | 0.976 | 1 | 1.01 | 1.01 | 0.997 | 1 | 1.01 | 0.996
